# Molecular target: Tyrosine-protein kinase HCK (Homo sapiens) (UniProt P08631)
# Conditions: at 0.1 µM
# 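Also: values are mean inhibition of HCK, taken from the GSK_PKIS kinase profiling screen.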
# Chain of Tyrosine-protein kinase HCK (Homo sapiens) (P08631 2-526 limits assumed): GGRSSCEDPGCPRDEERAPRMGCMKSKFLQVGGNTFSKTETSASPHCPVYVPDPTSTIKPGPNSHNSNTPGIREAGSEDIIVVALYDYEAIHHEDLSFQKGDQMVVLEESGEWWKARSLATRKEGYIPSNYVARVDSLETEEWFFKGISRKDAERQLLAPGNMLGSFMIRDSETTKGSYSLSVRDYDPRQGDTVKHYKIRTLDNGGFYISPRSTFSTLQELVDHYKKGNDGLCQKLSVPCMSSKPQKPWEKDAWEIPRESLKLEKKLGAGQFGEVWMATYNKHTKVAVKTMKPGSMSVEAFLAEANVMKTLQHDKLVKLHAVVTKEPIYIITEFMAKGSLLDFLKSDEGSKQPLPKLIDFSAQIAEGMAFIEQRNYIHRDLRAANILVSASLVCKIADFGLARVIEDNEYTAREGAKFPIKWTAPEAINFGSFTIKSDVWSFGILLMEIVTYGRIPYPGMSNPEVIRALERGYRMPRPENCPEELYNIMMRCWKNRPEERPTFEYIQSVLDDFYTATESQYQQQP
row,SMILES,inhibition [%]
1,COc1ccc(CNC(=O)c2ccc(-c3cc(-c4nnc(C)o4)ccc3C)cc2)cc1,5.56
2,Fc1ccc(-c2cc(-c3c[nH]nc3-c3ccccn3)ccn2)cc1,5.58
3,CS(=O)(=O)CCNCc1ccc(-c2ccc3ncnc(Nc4ccc(OCc5ccccc5)c(C(F)(F)F)c4)c3c2)o1,4.59
4,COc1ccc2c(-c3ccnc(Nc4cccc(OC(F)(F)F)c4)n3)cnn2n1,5.89
5,c1ccc(-c2nc3n(c2-c2ccc4c(c2)OCO4)CCC3)nc1,2.86
6,COc1ccc(-c2cc(-c3c[nH]nc3-c3ccccn3)ccn2)cc1,4.81
7,COc1ccc(-c2cc3c(N)ncnc3o2)cc1,-0.32
8,FC(F)(F)c1cccc(-c2nn3ncccc3c2-c2ccnc(Nc3ccc4c(c3)OCCO4)n2)c1,5.43
9,N#Cc1c(NC(=O)CN2CCOCC2)sc2c1CCCC2,2.96
10,COC(=O)Nc1nc2ccc(Oc3ccc(NC(=O)Nc4cccc(Cl)c4)cc3)cc2[nH]1,3.38
11,CN1CCC(n2cnc(-c3ccc(F)cc3)c2-c2ccnc(Nc3ccccc3)n2)CC1,4.85
12,Clc1ccc(-c2nn3ncccc3c2-c2ccnc(Nc3ccccc3)n2)cc1,7.64
13,COc1ccc(-c2nn3ncccc3c2-c2ccnc(Nc3ccc4c(c3)OCCO4)n2)cc1,13.4
14,Nc1nc(-c2ccc(F)cc2)c(-c2ccc3ncccc3n2)s1,5.89
15,COc1ccc2[nH]c3c4[nH]c5ccc(OC)cc5c4c4c(c3c2c1)C(=O)NC4=O,20.1
16,Cc1ccc(O)cc1Nc1ccnc2cc(-c3ccccn3)ccc12,70.9
17,NS(=O)(=O)c1ccc(N/N=C2\C(=O)Nc3ccc4ncccc4c32)cc1,13.6

row,SMILES,inhibition [%]
1,CCN1CCC(CC(=O)Nc2n[nH]c3nnc(-c4cccc(F)c4F)cc23)CC1,3.51
2,COc1cccc(-c2c[nH]c3c(N/N=C/c4ccncc4)ncnc23)c1,12.8
3,NC(=O)c1sc(-n2cnc3ccc(C(F)(F)F)cc32)cc1OCc1ccccc1Br,5.59
4,CC(C)COC(=O)c1ccc2c(c1)/C(=C/Nc1ccc(S(N)(=O)=O)cc1)C(=O)N2,4.68
5,CCn1c(-c2nonc2N)nc2cnc(Oc3cccc(NC(=O)c4ccc(N(C)C)cc4)c3)cc21,4.12
6,Fc1cccc(COc2ccc(Nc3ncnc4sc(-c5ccco5)cc34)cc2Cl)c1,4.32
7,CC(=O)NCc1cccc(C#Cc2cncnc2Nc2ccc(OCc3cccc(F)c3)c(Cl)c2)c1,2.8
8,CS(=O)(=O)CCNCc1coc(-c2ccc3ncnc(Nc4ccc(OCc5ccccc5)cc4)c3c2)c1,4.78
9,Cc1ccc2c(-c3ccnc(Nc4ccccc4)n3)c(-c3ccc(F)cc3)nn2n1,11.9
10,O=S(=O)(CCNCc1ccc(-c2ccc3ncnc(Nc4ccc(OCc5cccc(F)c5)c(Cl)c4)c3c2)o1)c1ccccc1,7.05
11,CCNC(=O)O[C@H]1CN[C@H](C#Cc2cc3ncnc(Nc4ccc(OCc5cccc(F)c5)c(Cl)c4)c3s2)C1,5.66
12,c1ccc(COc2ccc(Nc3ncnc4ccc(-c5ccco5)cc34)cc2)cc1,1.03
13,COC(=O)c1sc(-n2cnc3cc(OC)c(OC)cc32)cc1OCc1ccccc1C(F)(F)F,9.79
14,Cc1cccc2c1NC(=O)/C2=N\Nc1ccc(S(N)(=O)=O)cc1,4.11
15,CC(=O)Nc1cccc(C#Cc2cncnc2Nc2ccc(OCc3cccc(F)c3)c(Cl)c2)c1,5.81
16,CCn1c(-c2nonc2N)nc2ccccc21,5.97

# Source: ChEMBL document CHEMBL1961873, “Compounds: GSK PKIS; Assays: Nanosyn kinase panel” (2012)
